Drawing on the supplement of paper PMC9177965, this text covers cell viability activity for 37 compounds.

Each structure is given as a SMILES string.

The first experiment concerns HT29 RNF43 G659fs (RNF43 659mut, CRISPR-edited). As to the kind of experiment: cell viability activity relative to DMSO (negative = inhibition); higher = more viable cells (less growth inhibition). As to conditions: 5 µM; 96 h. The procedure:
(§1)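 Broad Repurposing Library primary screen at a single dose of 5 uM. HT29 sg-Ctrl and HT29 RNF43 G659fs CRISPR-edited isogenic cells were seeded at 2500 cells/well in 384-well plates in duplicate and treated for 96 h. Viability was read by CellTiter-Glo and reported as % activity relative to DMSO, with MG132 as the positive control (negative = growth inhibition).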
For the compound `Cc1cc(N2CCOCC2)cc2[nH]c(-c3c(NC[C@@H](O)c4cccc(Cl)c4)cc[nH]c3=O)nc12`, the cell viability activity was -55%.
The same measure, in the same setting: as for `Cc1nc(Nc2ncc(C(=O)Nc3c(C)cccc3Cl)s2)cc(N2CCN(CCO)CC2)n1`, the figure is -65.9%; as for `COC(=O)Nc1nc2cc(C(=O)c3ccccc3)ccc2[nH]1`, -58.1%; as for `CN1CCN(c2ccc(OC(F)(F)F)c(Nc3ncc4c(n3)-c3c(c(C(N)=O)nn3CCO)CC4)c2)CC1`, -69%.
With `CC(C)(C)c1cc(/C=C(\C#N)C(N)=S)cc(C(C)(C)C)c1O`, the cell viability activity is -85.1%.
With `CCN(CC)C(=S)SSC(=S)N(CC)CC`, the cell viability activity is -79.2%.
On the same count and under the same terms, the value for `O=C(c1cccc(Cl)c1F)N1CCN(Cc2cccc(Nc3nccs3)n2)CC1` was -27.7%; that for `Cn1nccc1Nc1nccc(-c2ccn([C@H](CO)c3ccc(Cl)c(F)c3)c(=O)c2)n1` was -54.6%; that for `COc1cc(NC(=O)Nc2cccc(CNC(=O)O[C@H]3CCOC3)c2)ccc1-c1cnco1` was -41.5%.
Same read-out and setting: the value for `N#Cc1ccc(Cn2cncc2CN2CCN(c3cccc(Cl)c3)C(=O)C2)cc1` was -45.7%; that for `C=C[C@@](C)(/C=C/c1ccc(O)cc1)CCC=C(C)C` was -39.5%.
As for `O=C(NOCC1CC1)c1ccc(F)c(F)c1Nc1ccc(I)cc1Cl`, the cell viability activity is -66.2%.
Regarding `CN(C)C(=O)c1cc2cnc(Nc3ccc(N4CCNCC4)cn3)nc2n1C1CCCC1`, the cell viability activity is -26%.
As for `O=C1c2c(O)ccc(O)c2C(=O)c2c(NCCNCCO)ccc(NCCNCCO)c21`, the cell viability activity is -100%.
Same read-out and setting: the value for `CCCCCCOc1nsnc1C1=CCCN(C)C1` was -59.1%.
On the same count and under the same terms, as for `O=C(NOCC(O)CO)c1cc(Br)c(F)c(F)c1Nc1ccc(I)cc1F` (configuration not stated), the figure is -75.8%; as for `CC(C)(O)C(=O)N1CCN(c2ccc(C(F)(F)F)c(C3=C(c4c[nH]c5ccccc45)C(=O)NC3=O)c2)CC1`, -43.1%.
Still for that read-out and setting: as for `Cc1cc(Nc2nc(N[C@@H](C)c3ccc(F)cc3)c(C#N)cc2F)n[nH]1`, the figure is -66.7%; as for `c1ccc2c(CCNc3ccc(Nc4ccncc4)cc3)c[nH]c2c1`, -93.4%; as for `CC(C)NC(=O)N1CC[C@H](NC2=Nc3cc(F)ccc3N(CC(F)F)c3ccc(Cl)cc32)C1`, -49.3%.
With `C[C@H]1O[C@H](O[C@H]2[C@H](O)[C@@H](O)[C@@H](O[C@H]3[C@H](O)[C@@H](O)C(O)O[C@@H]3CO)O[C@@H]2CO)[C@H](O)[C@@H](O)[C@@H]1N[C@H]1C=C(CO)[C@@H](O)[C@H](O)[C@H]1O` (some centres not stated), the cell viability activity was -83.5%.
For `COc1cc(Nc2c(C#N)cnc3cc(OCCCN4CCN(C)CC4)c(OC)cc23)c(Cl)cc1Cl`, the cell viability activity is -96.5%.
Take `Cc1cc(O)c(-c2ccc([C@@H](C)CN)cc2)c2c1[nH]c(=O)c1sccc12`: the cell viability activity was -92.6%.
The same measure, in the same setting: as for `Cc1cc(Nc2cc(N3CCN(C)CC3)nc(Sc3ccc(NC(=O)C4CC4)cc3)n2)n[nH]1`, the figure is -22.2%.
The same measure, in the same setting: the value for `Clc1ccc(COC(Cn2ccnc2)c2ccc(Cl)cc2Cl)cc1` (configuration not stated) was -23.9%.
`CCOc1ccccc1OC(c1ccccc1)C1CNCCO1` (configuration not stated): the cell viability activity is -30.5%.
Same read-out and setting: the value for `FC(F)c1nc2ccccc2n1-c1nc(N2CCOCC2)nc(N2CCOCC2)n1` was -33%.
As for `CC(C)c1cc(CNc2nc(Nc3cc(C4CC4)[nH]n3)cc(N3CCN(C)CC3)n2)on1`, the cell viability activity was -86.1%.
The same measure, in the same setting: the value for `CN(C)CCCCC(=O)Nc1ccc(NC(=S)NC(=O)c2ccc(C(C)(C)C)cc2)cc1` was -85.9%; that for `CCN(CC)CC1CCN(c2ncc3ncnc(Nc4ccc(F)c(Cl)c4)c3n2)CC1` was -37.1%.

The next experiment has as its system HT29 sg-Ctrl (RNF43 wildtype). Described as above. The following applies: 5 µM; 96 h. The procedure:
as §1
With `Cc1cc(N2CCOCC2)cc2[nH]c(-c3c(NC[C@@H](O)c4cccc(Cl)c4)cc[nH]c3=O)nc12`, the cell viability activity was -50.5%.
Consider `Cc1nc(Nc2ncc(C(=O)Nc3c(C)cccc3Cl)s2)cc(N2CCN(CCO)CC2)n1`, for which the cell viability activity was -60.3%.
On the same count and under the same terms, the value for `COC(=O)Nc1nc2cc(C(=O)c3ccccc3)ccc2[nH]1` was -51.4%; that for `CN1CCN(c2ccc(OC(F)(F)F)c(Nc3ncc4c(n3)-c3c(c(C(N)=O)nn3CCO)CC4)c2)CC1` was -82.8%; that for `CC(C)(C)c1cc(/C=C(\C#N)C(N)=S)cc(C(C)(C)C)c1O` was -77%.
In the case of `CC(=O)NCC(=O)N1[C@@H]2CC[C@H]1c1ccc(Nc3ncc(C(F)(F)F)c(NC4CCC4)n3)cc12`, the cell viability activity was -44.1%.
Turning to `CCN(CC)C(=S)SSC(=S)N(CC)CC`, the cell viability activity was -43.6%.
Still for that read-out and setting: as for `O=C(c1cccc(Cl)c1F)N1CCN(Cc2cccc(Nc3nccs3)n2)CC1`, the figure is -25.6%; as for `Cn1nccc1Nc1nccc(-c2ccn([C@H](CO)c3ccc(Cl)c(F)c3)c(=O)c2)n1`, -52.1%; as for `COc1cc(NC(=O)Nc2cccc(CNC(=O)O[C@H]3CCOC3)c2)ccc1-c1cnco1`, -23.6%.
Still for that read-out and setting: the value for `O=c1cc(N2CCOCC2)oc2c(-c3cccc4c3sc3ccccc34)cccc12` was -57.1%.
Regarding `N#Cc1ccc(Cn2cncc2CN2CCN(c3cccc(Cl)c3)C(=O)C2)cc1`, the cell viability activity is -43.4%.
Regarding `C=C[C@@](C)(/C=C/c1ccc(O)cc1)CCC=C(C)C`, the cell viability activity was -49.8%.
With `O=C(NOCC1CC1)c1ccc(F)c(F)c1Nc1ccc(I)cc1Cl`, the cell viability activity is -77.6%.
In the case of `CN(C)C(=O)c1cc2cnc(Nc3ccc(N4CCNCC4)cn3)nc2n1C1CCCC1`, the cell viability activity was -39.7%.
For `O=C1c2c(O)ccc(O)c2C(=O)c2c(NCCNCCO)ccc(NCCNCCO)c21`, the cell viability activity is -99.7%.
Same read-out and setting: as for `CN1CCC(CNc2ccc3ncc(-c4cccc(OC(F)(F)F)c4)n3n2)CC1`, the figure is -52.2%; as for `CCCCCCOc1nsnc1C1=CCCN(C)C1`, -58.7%.
Same read-out and setting: the value for `O=C(NOCC(O)CO)c1cc(Br)c(F)c(F)c1Nc1ccc(I)cc1F` (configuration not stated) was -79.7%.
For `CC(C)(O)C(=O)N1CCN(c2ccc(C(F)(F)F)c(C3=C(c4c[nH]c5ccccc45)C(=O)NC3=O)c2)CC1`, the cell viability activity was -32.7%.
As to `Cc1cc(Nc2nc(N[C@@H](C)c3ccc(F)cc3)c(C#N)cc2F)n[nH]1`, the cell viability activity is -56.7%.
Still for that read-out and setting: as for `c1ccc2c(CCNc3ccc(Nc4ccncc4)cc3)c[nH]c2c1`, the figure is -90.3%; as for `CC(C)NC(=O)N1CC[C@H](NC2=Nc3cc(F)ccc3N(CC(F)F)c3ccc(Cl)cc32)C1`, -50.8%; as for `C[C@H]1O[C@H](O[C@H]2[C@H](O)[C@@H](O)[C@@H](O[C@H]3[C@H](O)[C@@H](O)C(O)O[C@@H]3CO)O[C@@H]2CO)[C@H](O)[C@@H](O)[C@@H]1N[C@H]1C=C(CO)[C@@H](O)[C@H](O)[C@H]1O` (some centres not stated), -86.3%.
Still for that read-out and setting: the value for `Fc1cc(-c2cccc3ncc(-c4cnn(C5CCNCC5)c4)nc23)cc(F)c1CN1CCOCC1` was -92.4%; that for `COc1cc(Nc2c(C#N)cnc3cc(OCCCN4CCN(C)CC4)c(OC)cc23)c(Cl)cc1Cl` was -97.9%.
On the same count and under the same terms, as for `CC(CN1c2ccccc2Sc2ccccc21)N(C)C` (configuration not stated), the figure is -3.76%.
`Cc1cc(O)c(-c2ccc([C@@H](C)CN)cc2)c2c1[nH]c(=O)c1sccc12`: the cell viability activity was -92.7%.
For the compound `Cc1cc(Nc2cc(N3CCN(C)CC3)nc(Sc3ccc(NC(=O)C4CC4)cc3)n2)n[nH]1`, the cell viability activity is -38.2%.
Still for that read-out and setting: as for `Clc1ccc(COC(Cn2ccnc2)c2ccc(Cl)cc2Cl)cc1` (configuration not stated), the figure is -14.6%; as for `CCN1CCN(c2ccc(C(C)(C)NC(=O)c3cc4[nH]c5ccccc5c(=O)c4cc3F)cn2)CC1`, -42.7%.
On to `CCOc1ccccc1OC(c1ccccc1)C1CNCCO1` (configuration not stated), for which the cell viability activity was -58.7%.
For `FC(F)c1nc2ccccc2n1-c1nc(N2CCOCC2)nc(N2CCOCC2)n1`, the cell viability activity is -29.7%.
Consider `CC(C)c1cc(CNc2nc(Nc3cc(C4CC4)[nH]n3)cc(N3CCN(C)CC3)n2)on1`, for which the cell viability activity was -84.3%.
Regarding `CN(C)CCCCC(=O)Nc1ccc(NC(=S)NC(=O)c2ccc(C(C)(C)C)cc2)cc1`, the cell viability activity is -91.9%.
For `C1=N/C2=N/c3ccc(OCCN4CCCC4)c(c3)COC/C=C/COCc3cccc(c3)C(=C1)N2`, the cell viability activity is -31.8%.
Same read-out and setting: as for `CCN(CC)CC1CCN(c2ncc3ncnc(Nc4ccc(F)c(Cl)c4)c3n2)CC1`, the figure is -16.4%.
